The supplement of paper PMC8975748
Structures can show the parent of a compound that is named as a salt.

Test system: Saccharomyces cerevisiae BY4741 SeMeCo community
Test: z-score of subpopulation abundance vs DMSO median, subpopulation auxotrophic for HLU; higher = larger share of this subpopulation than in DMSO controls
Conditions: 10 µM; 24 h; SM minimal medium; subpopulation (auxotrophy): HLU
Procedure: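 Fluorescent four-plasmid SeMeCo (self-establishing metabolically cooperating S. cerevisiae BY4741 community; plasmids pH-mRuby2, pL-mWasabi, pU-eCFP, pM-TagRFP657) was grown 24 h in minimal SM medium with each Selleck FDA-approved drug at 10 µM in 384-well plates. Cells were fixed and imaged by high-content confocal microscopy. For each auxotrophic subpopulation (and the prototroph), a z-score gives the deviation from the DMSO vehicle-control population median.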

Point of comparison: C[C@@H](O)[C@H]1C(=O)N2C(C(=O)O)=C(S[C@@H]3CN[C@H](C(=O)N(C)C)C3)[C@H](C)[C@H]12 [Meropenem], “z-score of subpopulation abundance” value 0.14. Against it:
- O=C1[C@@H]2[C@H]3CC[C@H](C3)[C@@H]2C(=O)N1C[C@@H]1CCCC[C@H]1CN1CCN(c2nsc3ccccc23)CC1 [lurasidone] — lower, -0.09
- O=C1C(N(CO)C(=O)NCO)N(CO)C(=O)N1CO (stereo not given) [Diazolidinyl urea] — lower, 0.05
- O=C1CN(/N=C/c2ccc(-c3ccc([N+](=O)[O-])cc3)o2)C(=O)N1 [Dantrolene sodium] — lower, -0.91
- CCOC(=O)c1ccc(O)cc1 [Ethylparaben] — lower, -0.25
- COc1cccc2c1C(=O)c1c(O)c3c(c(O)c1C2=O)C[C@@](O)(C(C)=O)C[C@@H]3O[C@H]1C[C@H](N)[C@H](O)[C@H](C)O1 [Daunorubicin HCl] — higher, 4.11
- O=c1[nH]c(=O)n([C@H]2C[C@H](O)[C@@H](CO)O2)cc1I [Idoxuridine] — lower, -0.57
- C[C@@H](O)[C@H]1C(=O)N2C(C(=O)O)=C(S[C@@H]3CN[C@H](C(=O)N(C)C)C3)[C@H](C)[C@H]12 [Meropenem Trihydrate] — higher, 0.91
- COc1ccccc1OCC(O)CN1CCN(CC(=O)Nc2c(C)cccc2C)CC1 (stereo not given) [Ranolazine 2HCl] — lower, -0.68
- CCN(CC)CCOC(=O)c1ccc(N)cc1Cl [Chloroprocaine HCl] — higher, 0.39
- Cc1cccc(N(C)C(=S)Oc2ccc3ccccc3c2)c1 [Tolnaftate] — lower, -0.38
- CNCc1cc(-c2ccccc2F)n(S(=O)(=O)c2cccnc2)c1 [Vonoprazan Fumarate (TAK-438)] — lower, -0.64
- C[C@]12CC[C@@H]3c4ccc(O)cc4CC[C@H]3[C@@H]1CC[C@@H]2OC(=O)CCC1CCCC1 [Estradiol Cypionate] — lower, 0
- CC1CCc2c(N3CCC(O)CC3)c(F)cc3c(=O)c(C(=O)O)cn1c23 (stereo not given) [Nadifloxacin] — lower, -0.45
- CO/N=C(\C(=O)N[C@@H]1C(=O)N2C(C(=O)OCOC(=O)C(C)(C)C)=C(/C=C\c3scnc3C)CS[C@H]12)c1csc(N)n1 [Cefditoren Pivoxil] — higher, 0.74
- COc1c(N2C[C@@H]3CCCN[C@@H]3C2)c(F)cc2c(=O)c(C(=O)O)cn(C3CC3)c12 [Moxifloxacin HCl] — lower, -0.07
- O=C1N=C(O)NC1(c1ccccc1)c1ccccc1 [Phenytoin Sodium] — higher, 0.17
- COc1cc([C@@H]2c3cc4c(cc3[C@@H](O[C@@H]3O[C@@H]5CO[C@@H](C)O[C@H]5[C@H](O)[C@H]3O)[C@H]3COC(=O)[C@H]23)OCO4)cc(OC)c1O [Etoposide] — higher, 0.56
- C[N+](C)(C)CCO.[Cl-] [Choline Chloride] — lower, -0.27
- CN(C)CCCN1c2ccccc2CCc2ccc(Cl)cc21 [Clomipramine HCl] — lower, -0.16
- O=C(Nc1cc(Cl)cc(Cl)c1O)c1c(O)c(Cl)cc(Cl)c1Cl [Oxyclozanide] — lower, -0.55
- CC(Cc1ccc(O)c(O)c1)C(C)Cc1ccc(O)c(O)c1 (stereo not given) [Nordihydroguaiaretic acid (NDGA)] — higher, 0.33
- CO[C@@H]1[C@@H](OC(N)=O)[C@@H](O)[C@H](Oc2ccc3c(O)c(NC(=O)c4ccc(O)c(CC=C(C)C)c4)c(=O)oc3c2C)OC1(C)C [Novobiocin Sodium] — higher, 1.49
- COc1cc(C(C)=O)ccc1OCCCN1CCC(c2noc3cc(F)ccc23)CC1 [Iloperidone] — lower, -1.31
- COc1ccc2[nH]c([S+]([O-])Cc3ncc(C)c(OC)c3C)nc2c1 (stereo not given) [Omeprazole] — higher, 1.91
- C[C@H]1c2cccc(O)c2C(O)=C2C(=O)[C@]3(O)C(O)=C(C(N)=O)C(=O)[C@@H](N(C)C)[C@@H]3[C@@H](O)[C@@H]21 [Doxycycline monohydrate] — lower, -0.54
- CN1[C@@H](CC(=O)c2ccccc2)CCC[C@H]1C[C@H](O)c1ccccc1 [Lobeline hydrochloride] — lower, -0.94
- Clc1ccc(COC(Cn2ccnc2)c2ccc(Cl)cc2Cl)c(Cl)c1 (stereo not given) [Miconazole Nitrate] — higher, 11.6
- CC[C@H](C)C[C@H](C)CCCCCCCCC(=O)N[C@H]1C[C@@H](O)[C@@H](NCCN)NC(=O)[C@@H]2[C@@H](O)CCN2C(=O)[C@H]([C@H](O)CCN)NC(=O)[C@H]([C@H](O)[C@@H](O)c2ccc(O)cc2)NC(=O)[C@@H]2C[C@@H](O)CN2C(=O)[C@H]([C@@H](C)O)NC1=O [Caspofungin Acetate] — higher, 13.9
- CC1CCc2cc(F)cc3c(=O)c(C(=O)O)cn1c23 (stereo not given) [Flumequine] — higher, 0.18
- CN(C)CCC=C1c2ccccc2C(C)(C)c2ccccc21 [Melitracen hydrochloride] — lower, -1.72
- CC(=O)Oc1ccccc1C(=O)O [Aspirin] — lower, -0.85
- O=C(O)c1cc(/N=N/c2ccc(O)c(C(=O)O)c2)ccc1O [Olsalazine Sodium] — lower, -1.31
- Cc1c(-c2ccccc2)oc2c(C(=O)OCCN3CCCCC3)cccc2c1=O [Flavoxate HCl] — higher, 1.32
- CS(=O)(=O)c1ccc([C@@H](O)[C@@H](CF)NC(=O)C(Cl)Cl)cc1 [Florfenicol] — lower, -0.45
- CC1=C(C(=O)OCCN(Cc2ccccc2)c2ccccc2)C(c2cccc([N+](=O)[O-])c2)C(P2(=O)OCC(C)(C)CO2)=C(C)N1 (stereo not given) [Efonidipine] — higher, 1.2
- OCCN(CCO)c1nc(N2CCCCC2)c2nc(N(CCO)CCO)nc(N3CCCCC3)c2n1 [Dipyridamole] — lower, -3.69
- NC(=N\CCCCCC/N=C(N)/N=C(\N)Nc1ccc(Cl)cc1)/N=C(\N)Nc1ccc(Cl)cc1 [Chlorhexidine diacetate] — higher, 1.21
- COc1ccc(NS(=O)(=O)c2ccc(N)cc2)nn1 [Sulfamethoxypyridazine] — lower, -0.41
- CN(Cc1cnc2nc(N)nc(N)c2n1)c1ccc(C(=O)N[C@@H](CCC(=O)O)C(=O)O)cc1 [Methotrexate disodium] — higher, 0.91
